Source: PubChem BioAssay (Tox21)
“And” between values parts separate entries of the source, which are not always exact repeats. Identical values can stand only once. Inconclusive results are not listed. A call without a number means that no potency is given here. A structure can be active in one record and inactive in another. The source made the active and inactive calls. Unless noted, calls come from the whole dose curve; as a rule, active = well fitted curve in the direction sought with a large enough effect in the repeat runs; inconclusive = weak or mixed curves; inactive = no such curve, though single readings can be large; an effect the other way counts as inactive or inconclusive.

Key:
[1] = Caspase-3/7 induction in HepG2 cells by small molecules, qHTS assay (AID 1346978); note: nearly all actives have a fitted effect of over 15% in size
Method in brief: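 Caspase-3/7 induction was measured by Caspase-Glo 3/7 luminescence (30 min, room temperature) after a 17 hr compound exposure of wild-type HepG2 cells seeded at 2,000 per well and pre-incubated 5 hr.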

[2] = Caspase-3/7 induction in CHO-K1 cells by small molecules, qHTS cell viability counter screen (AID 1346979); note: nearly all actives have a fitted effect of over 35% in size
Method in brief: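 To flag cytotoxic compounds, treated CHO-K1 wild-type cells were given CellTiter-Fluor at 16hr and read fluorescently after 1hr at 37C; the caspase-3/7 luminescence was measured in these same wells.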

[3] = Caspase-3/7 induction in CHO-K1 cells by small molecules, qHTS assay (AID 1346980); note: nearly all actives have a fitted effect of over 15% in size
Method in brief: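 Luminescent Caspase-Glo 3/7 read (30min, room temperature) quantified apoptosis induction. Cells were wild-type CHO-K1, treated with compound for 17hr at 37 C and 5% CO2.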

[4] = Caspase-3/7 induction in HepG2 cells by small molecules, qHTS cell viability counter screen (AID 1346981); note: nearly all actives have a fitted effect of over 30% in size
Method in brief: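 HepG2, WT, 2,000 cells/well; 5 hr pre-incubation 37 C/5% CO2; compound pin-transferred from DMSO; 16 hr exposure; CellTiter-Fluor, 1 hr; fluorescence read.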

[5] = target: Acetylcholinesterase (Homo sapiens) (UniProt P22303); assay: Acetylcholinesterase (AChE) small molecule antagonists: colormetric cell-based qHTS assay (AID 1347395; calls by dose curve; note: nearly all actives have a fitted effect of over 30% in size)
Method in brief: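 Neuroblastoma line SH-SY5Y supplied the enzyme; cells were preincubated with compound for 30 min at 37 C and 5% CO2. Acetylthiocholine with DTNB was then added for 90 min at 37 C, and thiocholine was measured by colour.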

[6] = target: Acetylcholinesterase (Homo sapiens) (UniProt P22303); assay: Acetylcholinesterase (AChE) small molecule antagonists: enzyme-based qHTS assay (AID 1347397; calls by dose curve; note: nearly all actives have a fitted effect of over 55% in size); details: Potency: AChE enzyme activity inhibition
Method in brief: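 rhAChE 50 mU/mL (dispensed) + cpd or DMSO, 30 min RT; add DTNB/acetylthiocholine cocktail, 10 min RT; colorimetric thiocholine readout. qHTS, 1536-well format.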

[7] = target: Acetylcholinesterase (Homo sapiens) (UniProt P22303); assay: Acetylcholinesterase (AChE) small molecule antagonists: enzyme-based qHTS assay with human liver microsomes (AID 1347399; calls by dose curve; note: nearly all actives have a fitted effect of over 60% in size); details: Potency: qHTS inhibition
Method in brief: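 Recombinant human AChE (50 mU/mL in the enzyme mix) and human liver microsomes (0.25 mg/mL final) were preincubated with compound and NADPH (0.25 mg/mL final) for 30 min at 37 C. Acetylthiocholine/DTNB was then added; thiocholine was read colorimetrically after 10 min at room temperature.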

[8] = target: Cytochrome P450 2D6 (Homo sapiens) (UniProt P10635); assay: Cytochrome P450 Family 2 Subfamily D Member 6 (CYP2D6) small molecule antagonists: luciferase reporter qHTS assay (AID 1671196); note: nearly all actives have a fitted effect of over 50% in size
Method in brief: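 Read-out is luminescence from luciferin formed by CYP2D6 turnover of a proluciferin substrate, recorded as relative luminescence units. Reactions ran 1 h at room temperature after NADPH regeneration solution was added.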

[9] = target: Cytochrome P450 2C19 (Homo sapiens) (UniProt P33261); assay: Cytochrome P450 Family 2 Subfamily C Member 19 (CYP2C19) small molecule antagonists: luciferase reporter qHTS assay (AID 1671197); note: nearly all actives have a fitted effect of over 65% in size
Method in brief: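 Compounds were tested on CYP2C19 activity via proluciferin conversion to luciferin. The 37C, 1 h reaction followed NADPH addition; detection reagent stopped it.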

[10] = target: Cytochrome P450 2C9 (Homo sapiens) (UniProt P11712); assay: Cytochrome P450 Family 2 Subfamily C Member 9 (CYP2C9) small molecule antagonists: luciferase reporter qHTS assay (AID 1671198); note: nearly all actives have a fitted effect of over 50% in size
Method in brief: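 Enzyme-substrate mix preincubated with compound 10 min at room temperature; reaction started with NADPH regeneration solution, 1 h 37C. Luminescent luciferin product read after 20 min detection reagent.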

[11] = target: Cytochrome P450 1A2 (Homo sapiens) (UniProt P05177); assay: Cytochrome P450 Family 1 Subfamily A Member 2 (CYP1A2) small molecule antagonists: luciferase reporter qHTS assay (AID 1671199); note: nearly all actives have a fitted effect of over 50% in size
Method in brief: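 P450-Glo CYP1A2, 1536-well qHTS: enzyme/proluciferin substrate + cpd (DMSO), 10 min RT; NADPH regen, 1 h RT; detection reagent, 20 min; luminescence, RLU.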

[12] = target: Voltage-gated inwardly rectifying potassium channel KCNH2 (Homo sapiens) (UniProt Q12809); assay: Human Ether-a-go-go-Related Gene (hERG) channel small molecule antagonists: fluorescence cell-based qHTS assay (AID 1671200); note: nearly all actives have a fitted effect of over 50% in size
Method in brief: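 Measured: Tl+ flux via fluorescence (480/540 nm) in hERG-expressing U2OS cells after 1 h dye loading at room temperature.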

[13] = target: Cytochrome P450 3A4 (Homo sapiens) (UniProt P08684); assay: Cytochrome P450 Family 3 Subfamily A Member 4 (CYP3A4) small molecule antagonists: luciferase reporter qHTS assay (AID 1671201); note: nearly all actives have a fitted effect of over 50% in size
Method in brief: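 Setup: enzyme-substrate mix, compound pin transfer, 10 min RT. Reaction: NADPH regeneration solution, 1 h RT. Readout: detection reagent stops turnover, luminescence measured after 20 min, expressed in relative luminescence units.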

[14] = target: Acetylcholinesterase (Homo sapiens) (UniProt P22303); assay: Acetylcholinesterase (AChE) small molecule antagonists: fluorescence cell-based qHTS assay (AID 1347398; calls by dose curve; note: nearly all actives have a fitted effect of over 50% in size); details: Potency: AChE activity
Method in brief: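 Read-out is Thiolite Green fluorescence at Ex/Em = 490/520 nm, formed by reaction with thiocholine released when cellular AChE in SH-SY5Y cells hydrolyzes acetylthiocholine. Compounds were preincubated 30 min at 37 C before substrate.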

[15] = target: Nuclear receptor subfamily 1 group I member 2 (Homo sapiens) (UniProt O75469); assay: Human pregnane X receptor (PXR) small molecule agonists, qHTS assay (AID 1346982); note: nearly all actives have a fitted effect of over 35% in size
Method in brief: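 Luciferase signal from ONE-Glo (30 min, room temperature) measured activation of hPXR-driven CYP3A4 reporter expression in PXR-Luc HepG2 cells treated with compounds for 24 hr at 37 C.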
Potency is the fitted concentration of half-maximal effect.

Chain of Cytochrome P450 2C9 (Homo sapiens) (P11712 whole entry, looked up): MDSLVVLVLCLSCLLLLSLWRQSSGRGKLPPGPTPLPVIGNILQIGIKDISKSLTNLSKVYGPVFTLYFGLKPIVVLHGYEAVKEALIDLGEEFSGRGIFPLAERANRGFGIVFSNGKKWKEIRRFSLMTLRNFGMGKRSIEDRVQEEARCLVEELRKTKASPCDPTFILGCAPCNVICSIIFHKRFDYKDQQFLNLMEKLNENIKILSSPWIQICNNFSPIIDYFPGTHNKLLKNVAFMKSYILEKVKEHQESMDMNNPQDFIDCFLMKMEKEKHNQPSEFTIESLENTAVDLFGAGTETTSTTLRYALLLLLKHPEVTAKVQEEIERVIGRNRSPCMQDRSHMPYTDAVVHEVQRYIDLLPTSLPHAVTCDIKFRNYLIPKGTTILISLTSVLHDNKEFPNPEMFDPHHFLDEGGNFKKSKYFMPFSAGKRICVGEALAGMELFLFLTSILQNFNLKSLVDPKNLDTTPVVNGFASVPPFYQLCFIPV
Chain of Cytochrome P450 3A4 (Homo sapiens) (P08684 whole entry, looked up): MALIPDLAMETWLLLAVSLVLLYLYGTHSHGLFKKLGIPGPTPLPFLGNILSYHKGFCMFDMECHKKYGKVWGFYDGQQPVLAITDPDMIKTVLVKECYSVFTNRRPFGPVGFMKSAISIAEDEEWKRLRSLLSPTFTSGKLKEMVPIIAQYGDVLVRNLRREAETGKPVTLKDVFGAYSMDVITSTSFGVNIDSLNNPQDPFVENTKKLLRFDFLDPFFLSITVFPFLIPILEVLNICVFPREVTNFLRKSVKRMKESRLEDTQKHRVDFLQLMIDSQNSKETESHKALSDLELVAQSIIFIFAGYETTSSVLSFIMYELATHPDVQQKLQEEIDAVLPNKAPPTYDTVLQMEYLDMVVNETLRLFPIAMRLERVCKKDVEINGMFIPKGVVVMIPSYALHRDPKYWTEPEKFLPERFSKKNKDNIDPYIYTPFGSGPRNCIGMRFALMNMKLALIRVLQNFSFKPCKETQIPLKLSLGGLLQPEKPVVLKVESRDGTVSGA
Chain of Acetylcholinesterase (Homo sapiens) (P22303 whole entry, looked up): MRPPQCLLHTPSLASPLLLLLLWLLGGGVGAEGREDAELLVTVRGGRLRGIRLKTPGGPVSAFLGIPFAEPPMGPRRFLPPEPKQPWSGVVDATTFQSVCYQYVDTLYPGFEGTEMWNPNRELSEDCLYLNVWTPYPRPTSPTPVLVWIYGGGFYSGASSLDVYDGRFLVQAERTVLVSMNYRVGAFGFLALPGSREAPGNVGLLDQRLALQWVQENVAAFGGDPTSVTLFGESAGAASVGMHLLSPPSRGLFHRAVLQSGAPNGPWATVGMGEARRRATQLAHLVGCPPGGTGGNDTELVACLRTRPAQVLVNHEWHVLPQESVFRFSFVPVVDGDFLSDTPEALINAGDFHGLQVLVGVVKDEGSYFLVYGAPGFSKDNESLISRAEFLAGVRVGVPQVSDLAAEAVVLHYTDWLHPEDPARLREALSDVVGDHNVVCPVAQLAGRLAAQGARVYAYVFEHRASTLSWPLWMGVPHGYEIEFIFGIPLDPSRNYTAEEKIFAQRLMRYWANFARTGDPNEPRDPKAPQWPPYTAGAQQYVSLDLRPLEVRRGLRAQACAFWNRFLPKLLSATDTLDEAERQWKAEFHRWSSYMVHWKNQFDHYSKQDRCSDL
Chain of Cytochrome P450 2C19 (Homo sapiens) (P33261 whole entry, looked up): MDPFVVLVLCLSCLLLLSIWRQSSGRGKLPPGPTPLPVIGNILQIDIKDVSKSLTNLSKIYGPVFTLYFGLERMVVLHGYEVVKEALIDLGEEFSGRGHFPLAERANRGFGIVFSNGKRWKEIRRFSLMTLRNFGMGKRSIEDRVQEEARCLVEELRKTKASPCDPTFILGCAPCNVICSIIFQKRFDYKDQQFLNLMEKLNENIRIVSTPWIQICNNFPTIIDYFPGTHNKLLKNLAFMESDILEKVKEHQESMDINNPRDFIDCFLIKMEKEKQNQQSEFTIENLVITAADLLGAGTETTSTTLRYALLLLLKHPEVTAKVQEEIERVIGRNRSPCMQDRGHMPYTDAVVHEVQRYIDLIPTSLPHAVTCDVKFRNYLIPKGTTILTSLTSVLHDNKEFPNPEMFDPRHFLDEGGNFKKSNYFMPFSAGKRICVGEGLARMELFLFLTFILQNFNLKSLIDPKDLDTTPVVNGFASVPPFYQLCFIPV
Chain of Nuclear receptor subfamily 1 group I member 2 (Homo sapiens) (O75469 whole entry, looked up): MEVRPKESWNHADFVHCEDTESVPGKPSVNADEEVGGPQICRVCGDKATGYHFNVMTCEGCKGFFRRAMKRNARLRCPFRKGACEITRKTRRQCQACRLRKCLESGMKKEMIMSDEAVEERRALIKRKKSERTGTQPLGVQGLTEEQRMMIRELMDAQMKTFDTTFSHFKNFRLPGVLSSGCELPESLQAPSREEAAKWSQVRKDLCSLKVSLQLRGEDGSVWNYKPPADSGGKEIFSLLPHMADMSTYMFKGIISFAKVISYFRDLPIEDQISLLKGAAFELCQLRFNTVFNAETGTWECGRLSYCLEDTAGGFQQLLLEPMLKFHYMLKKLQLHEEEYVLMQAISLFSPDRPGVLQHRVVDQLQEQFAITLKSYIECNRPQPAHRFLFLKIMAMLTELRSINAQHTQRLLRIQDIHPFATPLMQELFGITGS
Chain of Cytochrome P450 1A2 (Homo sapiens) (P05177 whole entry, looked up): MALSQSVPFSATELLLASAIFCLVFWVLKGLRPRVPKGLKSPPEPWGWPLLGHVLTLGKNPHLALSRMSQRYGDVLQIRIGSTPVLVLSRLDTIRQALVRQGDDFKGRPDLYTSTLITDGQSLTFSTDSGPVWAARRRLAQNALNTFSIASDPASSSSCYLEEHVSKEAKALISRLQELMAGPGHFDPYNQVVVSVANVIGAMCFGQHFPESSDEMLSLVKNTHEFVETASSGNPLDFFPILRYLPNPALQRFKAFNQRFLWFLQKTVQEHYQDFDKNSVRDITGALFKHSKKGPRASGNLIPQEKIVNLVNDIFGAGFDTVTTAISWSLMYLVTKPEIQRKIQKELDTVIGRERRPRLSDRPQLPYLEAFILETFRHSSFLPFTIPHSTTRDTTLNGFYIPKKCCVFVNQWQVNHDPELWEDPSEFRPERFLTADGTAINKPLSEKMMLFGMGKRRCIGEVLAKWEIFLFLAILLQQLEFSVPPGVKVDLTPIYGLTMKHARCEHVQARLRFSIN
Chain of Voltage-gated inwardly rectifying potassium channel KCNH2 (Homo sapiens) (Q12809 whole entry, looked up): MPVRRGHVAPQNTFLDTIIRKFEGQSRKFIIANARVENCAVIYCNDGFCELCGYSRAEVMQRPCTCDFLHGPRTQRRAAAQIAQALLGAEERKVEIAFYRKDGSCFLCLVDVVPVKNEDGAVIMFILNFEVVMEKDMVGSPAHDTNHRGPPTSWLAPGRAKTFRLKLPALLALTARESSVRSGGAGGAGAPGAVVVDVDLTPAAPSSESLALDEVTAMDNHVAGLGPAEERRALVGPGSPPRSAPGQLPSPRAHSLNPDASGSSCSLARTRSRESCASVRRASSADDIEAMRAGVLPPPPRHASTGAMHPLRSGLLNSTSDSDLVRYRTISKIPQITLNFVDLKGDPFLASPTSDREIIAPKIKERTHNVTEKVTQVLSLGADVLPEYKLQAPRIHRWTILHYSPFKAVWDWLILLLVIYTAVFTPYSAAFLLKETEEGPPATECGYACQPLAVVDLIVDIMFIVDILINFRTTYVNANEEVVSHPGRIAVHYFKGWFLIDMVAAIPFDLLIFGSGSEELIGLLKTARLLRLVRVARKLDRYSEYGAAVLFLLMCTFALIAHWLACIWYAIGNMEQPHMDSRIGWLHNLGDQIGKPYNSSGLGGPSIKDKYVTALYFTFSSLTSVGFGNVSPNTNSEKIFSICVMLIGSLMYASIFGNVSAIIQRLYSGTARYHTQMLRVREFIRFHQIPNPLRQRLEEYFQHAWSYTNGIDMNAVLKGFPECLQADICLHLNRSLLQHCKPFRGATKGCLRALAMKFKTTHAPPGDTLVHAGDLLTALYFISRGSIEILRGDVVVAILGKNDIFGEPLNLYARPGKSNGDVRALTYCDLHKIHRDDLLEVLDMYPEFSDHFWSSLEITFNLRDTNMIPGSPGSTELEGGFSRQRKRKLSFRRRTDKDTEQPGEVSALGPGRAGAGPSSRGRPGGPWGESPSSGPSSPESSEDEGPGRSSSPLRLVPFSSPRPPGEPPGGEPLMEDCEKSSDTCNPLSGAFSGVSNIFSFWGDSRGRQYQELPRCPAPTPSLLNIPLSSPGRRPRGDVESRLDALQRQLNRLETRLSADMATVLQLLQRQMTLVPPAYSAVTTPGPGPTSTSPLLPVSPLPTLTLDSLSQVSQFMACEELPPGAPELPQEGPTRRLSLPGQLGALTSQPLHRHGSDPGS
Chain of Cytochrome P450 2D6 (Homo sapiens) (P10635 whole entry, looked up): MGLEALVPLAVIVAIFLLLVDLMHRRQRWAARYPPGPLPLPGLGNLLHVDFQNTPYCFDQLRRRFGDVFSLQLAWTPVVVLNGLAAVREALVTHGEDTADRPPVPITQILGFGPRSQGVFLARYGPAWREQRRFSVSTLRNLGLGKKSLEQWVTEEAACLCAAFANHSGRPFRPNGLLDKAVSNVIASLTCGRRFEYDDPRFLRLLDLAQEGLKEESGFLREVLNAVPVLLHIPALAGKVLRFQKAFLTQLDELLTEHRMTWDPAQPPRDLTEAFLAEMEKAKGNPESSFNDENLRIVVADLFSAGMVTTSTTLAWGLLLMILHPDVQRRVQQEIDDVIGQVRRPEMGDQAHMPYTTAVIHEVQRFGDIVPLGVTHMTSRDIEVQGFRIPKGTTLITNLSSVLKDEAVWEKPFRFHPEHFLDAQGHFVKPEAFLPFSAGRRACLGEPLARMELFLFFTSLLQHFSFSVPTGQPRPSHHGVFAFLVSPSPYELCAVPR

SMILES	Potency [1]	Potency [2]	Potency [3]	Potency [4]	Potency [5]	Potency [6]	Potency [7]	Potency [8]	Potency [9]	Potency [10]	Potency [11]	Potency [12]	Potency [13]	Potency [14]	Potency [15]
Nc1cccnc1	inactive	inactive	inactive	inactive	inactive	inactive	inactive	inactive	71 µM (active)	inactive	inactive	inactive	inactive	–	–
CCCCN(CC)c1c([N+](=O)[O-])cc(C(F)(F)F)cc1[N+](=O)[O-]	inactive	inactive	inactive	inactive	inactive	inactive	–	inactive	72.1 µM (active) and 20 µM (active)	31.7 µM (active)	22.4 µM (active)	–	inactive	inactive	–
CCOc1cc(C=O)ccc1O	inactive	inactive	inactive	inactive	inactive	inactive	–	inactive	inactive	inactive	40 µM (active) and 39.9 µM (active)	inactive	inactive	–	–
CCCCNC(=O)n1c(NC(=O)OC)nc2ccccc21	6.08 µM (active) and inactive	30.6 µM (active)	inactive	inactive	inactive	inactive	inactive	inactive	79.3 µM (active)	–	25.1 µM (active) and 28.3 µM (active)	inactive	inactive	inactive	–
C#CCOS(=O)OC1CCCCC1Oc1ccc(C(C)(C)C)cc1 (stereo not given)	inactive	1.94 µM (active) and 1.93 µM (active)	inactive	–	inactive	inactive	inactive	22.5 µM (active) and 22.4 µM (active)	895 nM (active) and 710 nM (active)	503 nM (active) and 502 nM (active)	8.95 µM (active) and 8.94 µM (active)	–	1.59 µM (active) and 2.83 µM (active)	inactive	8.64 µM (active) and 6.86 µM (active)
Cc1cccc(N)c1N	inactive	inactive	inactive	inactive	inactive	inactive	–	61.2 µM (active) and 17.8 µM (active)	38.6 µM (active) and 35.6 µM (active)	34.4 µM (active) and 35.6 µM (active)	7.7 µM (active) and 14.2 µM (active)	inactive	3.86 µM (active) and 11.2 µM (active)	–	–
C=CCc1ccc2c(c1)OCO2	43.5 µM (active) and inactive	inactive	inactive	inactive	inactive	inactive	–	inactive	inactive	inactive	28.3 µM (active)	inactive	inactive	–	–
CC(C)N(C(=O)SCC(Cl)=C(Cl)Cl)C(C)C	inactive	inactive	–	inactive	inactive	inactive	inactive	inactive	35.1 µM (active) and 5.03 µM (active)	inactive and 31.7 µM (active)	inactive	27.5 µM (active)	inactive	inactive	inactive
O=P(Oc1ccccc1)(Oc1ccccc1)Oc1ccccc1	inactive	68.2 µM (active)	–	inactive	19.9 µM (active) and 20 µM (active)	7.06 µM (active) and 11.2 µM (active)	35.4 µM (active) and 71 µM (active)	inactive	2.81 µM (active) and 5.64 µM (active)	6.3 µM (active) and 6.33 µM (active)	9.98 µM (active) and 11.2 µM (active)	21.8 µM (active) and 38.9 µM (active)	inactive	2.51 µM (active) and 3.56 µM (active)	30.5 µM (active) and 27.3 µM (active)
Nc1ccc(Cl)c(Cl)c1	inactive	inactive	inactive	inactive	inactive	inactive	inactive	inactive	inactive	36.4 µM (active) and 35.6 µM (active)	40.9 µM (active) and 35.6 µM (active)	inactive	32.5 µM (active)	–	–
CCOC(=S)S	inactive	61.1 µM (active) and 23.1 µM (active)	61.1 µM (active)	inactive	–	–	–	–	–	–	–	inactive	–	–	–
Cc1ccc2c(c1N)C(=O)c1ccccc1C2=O	inactive	48 µM (active) and 54.5 µM (active)	inactive	30.3 µM (active) and 48.6 µM (active)	inactive	inactive	–	702 nM (active) and 5.64 µM (active)	2.8 µM (active) and 5.03 µM (active)	2.22 µM (active) and 3.99 µM (active)	443 nM (active) and 633 nM (active)	inactive	inactive	–	–
